Compounds without any hit were thinned out: in the full panel of roughly 83,000, 20% have a hit.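 Assay: single dose, 48 h. Readout: percent growth (0 = no net growth; negative = cell death). Active: <10.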 A number with no mark means an inactive call. The source made the active and inactive calls.
Legend:
Assay in all cases: NCI-60 one-dose screen, 48 h (100 = growth as untreated, 0 = no growth, -100 = all killed)
Conditions in all cases: 10 µM unless noted
BT-549 breast = test system: BT-549 breast
MDA-MB-435 melanoma = test system: MDA-MB-435 melanoma
SW-620 colon = test system: SW-620 colon
MCF7 breast = test system: MCF7 breast
HCT-116 colon = test system: HCT-116 colon
HCC-2998 colon = test system: HCC-2998 colon
KM12 colon = test system: KM12 colon
T-47D breast = test system: T-47D breast

Row | SMILES | growth (BT-549 breast) | growth (MDA-MB-435 melanoma) | growth (SW-620 colon) | growth (MCF7 breast) | growth (HCT-116 colon) | growth (HCC-2998 colon) | growth (KM12 colon) | growth (T-47D breast) [%]
1 | CC1(C)CC[C@]23CC[C@]4(C)[C@H](CC[C@@H]5[C@@]6(C)C/C(=C/c7cccnc7)C(=O)C(C)(C)[C@@H]6CC[C@]54C)[C@H]2[C@H]1OC3=O | 31.7% [100 µM] | 36% [100 µM] | 32.9% [100 µM] | 21.7% [100 µM] | 15.6% [100 µM] | 49.9% [100 µM] | 33.4% [100 µM] | –
2 | O=C(O)c1ccccc1C(F)(F)F | – | – | 98.7% | 92.8% | 91.2% | – | 96.3% | 76.5
3 | O=[N+]([O-])c1cc(CCl)ccc1OCCBr | – | – | 106% | – | 93.9% | 104% | 113% | 88.3
4 | O=C(N[C@@H]1CCCc2ccccc21)[C@H](CCC(=O)N1CCN(C2CCCCC2)CC1)N1C(=O)[C@@H](N2C(=O)OC[C@@H]2c2ccccc2)[C@H]1/C=C/c1ccccc1 | – | 9.89% (active) | 37.7% | – | 23.8% | 11.6% | 35.5% | 44.4
5 | COc1ccc(-c2ccc(NNC(=O)c3ccc(F)cc3)nn2)cc1OC | 58.4% | 83.2% | 75.1% | 51.1% | 66.2% | 90.5% | 92.3% | –
6 | Cc1cc[n+](CCCCCCCCCC[n+]2ccc(C)cc2)cc1 | 101% | 102% | 103% | 93.6% | 96.4% | 92.8% | – | –
7 | O=C(N=c1n(-c2ccccc2)nc2n1CCN2C1=NCCN1C(=O)c1ccc(Cl)cc1)c1ccc(Cl)cc1 | 59.6% | 70.5% | 68.3% | 46% | 39.1% | 85.8% | 60.7% | –
8 | Fc1cc2[nH]ncc2c2c3c(c(-c4cn[nH]c4)nc12)CCCC3 | -17.3% (active) | 5.22% (active) | 5.91% (active) | 3.02% (active) | 5.6% (active) | 16.5% | 5.18% (active) | –
9 | CSc1nc(N)c(N=Nc2ccc(S(=O)(=O)Nc3nnc(C)s3)cc2)c(=O)[nH]1 | – | – | 93.4% | 100% | 109% | 117% | 98.6% | 112
10 | CCCCC1COc2cccc3c2N1C=C/C3=C\C(=O)n1ccc2ccccc21 (configuration not stated) | 89.9% | -16.4% (active) | 46.4% | 48.6% | 58.3% | 101% | 68.2% | –
11 | C=CCCC1(C)NC(=O)NC1=O (configuration not stated) | 100% | 99.4% | 102% | – | 96.6% | 104% | – | –
12 | OC(c1ccc(Cl)cc1)(c1ccc(Cl)cc1)C(O)(c1ccc(Cl)cc1)c1ccc(Cl)cc1 | – | 29.3% | 44.4% | 49.7% | 7.19% (active) | 48.6% | 24.2% | –
13 | CC(C)c1ccc(C(=O)Nc2sc3c(c2C#N)CCC(=O)C3)cc1 | -9.76% (active) | -14.4% (active) | -19.1% (active) | 4.86% (active) | -2.81% (active) | 20.7% | 5.49% (active) | –
14 | CC[C@@](C)(NC(=O)[C@H](C)NC(=O)CCNC(=O)C(C)(C)NC(=O)[C@H](C)NC(=O)[C@@H]1CCCN1C(=O)[C@@](C)(CC)NC(=O)[C@H](Cc1ccccc1)NC(=O)C1CCCN1C(=O)C(C)(C)NC(=O)C1CCCN1C(=O)C(C)(C)NC(C)=O)C(=O)NCCC(=O)N[C@@H](CC(C)C)C(=O)NC(C)(C)C(=O)NCCC(=O)N[C@@H](CC(C)C)C(=O)NC(C)(C)C(=O)NC(C)(C)C(=O)N[C@@H](CC(C)C)C(=O)NCCC(=O)NCO (some centres not stated) | -97.3% (active) | -89.2% (active) | -79.2% (active) | -84.9% (active) | -94.6% (active) | -96.1% (active) | -94.8% (active) | –
15 | O=C1/C(=C\c2cccn2Cc2ccccc2)c2ccccc2N1c1c(Cl)cccc1Cl | 81% | 91% | 85.7% | – | 27.1% | 22.1% | 4.07% (active) | –
16 | CCN(CC)c1ccc(/C=C/c2ccc3cc(C)ccc3[n+]2CC)cc1 | 1.38% (active) | -33.3% (active) | 17.6% | – | 7.53% (active) | 16.5% | – | –
17 | Cc1cc(SC#N)ncn1 | 126% | 107% | 106% | 93.3% | 99.5% | – | 104% | –
18 | COc1cc(-c2nc(SCCC(C)C)nc(Nc3ccc(S(N)(=O)=O)cc3)c2C#N)cc(OC)c1OC | 27.6% | – | 36.3% | 16.9% | 3.77% (active) | 35.2% | 19.9% | –
19 | C=CCc1nc2ccccc2s1 | 101% | 116% | 98.9% | 40.6% | 104% | 114% | 107% | –
20 | CC(C)c1ccc(C(=O)Nc2nc3ccc(O)cc3s2)cc1 | 55.5% | 22% | 16% | 9.03% (active) | 39.6% | -8.31% (active) | 15.7% | –
21 | COC(=O)[C@]1(C)CC[C@]2(C)CC[C@]3(C)C(=CC(=O)[C@@H]4[C@@]5(C)CCC(=O)NC(C)(C)[C@@H]5CC[C@]43C)[C@@H]2C1 | -78.6% [100 µM] (active) | – | -54.8% [100 µM] (active) | -49.7% [100 µM] (active) | -72.5% [100 µM] (active) | -89.2% [100 µM] (active) | -80.1% [100 µM] (active) | –
22 | Clc1ccc(/C=N/Nc2nc3ccccc3s2)c(Cl)c1 | 115% | 91.9% | 79.3% | – | 80.6% | 101% | 94% | –
23 | CC(C)C1=NOC(=O)C1=Cc1cn(-c2ccccc2)nc1-c1ccc(Br)cc1 | 119% | 71.3% | 57.7% | – | 64.2% | 76.2% | 85.4% | –
24 | C#C[C@]1(O)CC[C@H]2[C@@H]3CC=C4c5nc(N)sc5CC[C@]4(C)[C@H]3CC[C@@]21C | 0.196% (active) | 15.5% | 74.6% | 75.2% | 33.8% | 80.8% | 44.7% | –

Row | SMILES | growth (BT-549 breast) | growth (MDA-MB-435 melanoma) | growth (SW-620 colon) | growth (MCF7 breast) | growth (HCT-116 colon) | growth (HCC-2998 colon) | growth (KM12 colon) | growth (T-47D breast) [%]
25 | O=C(CSc1nc2ccc([N+](=O)[O-])cc2[nH]1)Nc1cccc(Cl)c1 | 17.2% | 20.5% | 39.9% | 15.3% | 14.7% | 34.4% | 23.9% | –
26 | CC1(C)CC[C@]2(C(=O)O)CC[C@]3(C)[C@H](CC[C@@H]4[C@@]5(C)CCC(=O)C(C)(C)[C@@H]5CC[C@]43C)[C@H]2[C@H]1OC(=O)C(F)(F)F | -70% [100 µM] (active) | -69.3% [100 µM] (active) | -64.9% [100 µM] (active) | -40.1% [100 µM] (active) | -66.3% [100 µM] (active) | -93.7% [100 µM] (active) | -75.7% [100 µM] (active) | –
27 | c1ccc(-c2nnc(-c3c[nH]c4ncccc34)s2)cc1 | 95.3% | 94.8% | 104% | 54.1% | 91% | 111% | 93.2% | –
28 | C=CCCCCCCCCC(=O)OC(C)C | 108% | 111% | 96.5% | 98.2% | 97.7% | 112% | 95.3% | –
29 | CC(C)CCNCC(C)(C)O | 110% | 112% | 109% | 109% | 109% | 109% | 116% | –
30 | O=C(Oc1ccc(Cl)cc1[N+](=O)[O-])Oc1ccc(Cl)cc1[N+](=O)[O-] | 119% | 120% | 109% | – | 113% | 108% | 106% | –
31 | COc1cccc(-c2[nH]c(=S)ncc2C(=O)c2ccccc2)c1 | 73.9% | -20% (active) | 66.6% | 69.8% | 61.3% | 102% | 51.5% | –
32 | COc1ccc2c(c1)c(-c1noc(-c3cn(C)c4ncc(F)cc34)n1)cn2C | – | 77.1% | 82% | – | 80.7% | 90% | 87.8% | –
33 | COc1ccc(-c2cc(-c3ccc(Cl)cc3)nc(SCCCCCCC(=O)NO)n2)cc1 | – | 39.2% | 25.5% | 22.1% | 14.9% | 59.8% | 45.9% | –
34 | CC/C=C(\C)C(CCC)(CN=O)C(=O)OCC (configuration not stated) | 112% | 117% | 109% | 102% | 92.2% | 96.2% | 112% | –
35 | O=C(CSc1nc2ccc([N+](=O)[O-])cc2[nH]1)Nc1ccc(F)c(Cl)c1 | -0.0932% (active) | 15.5% | 26.4% | 9.25% (active) | 7.89% (active) | 32.9% | 19.9% | –
36 | O=C1/C(=C\c2cn(CC(O)CN3CCCCC3)c3ccccc23)c2ccccc2N1c1c(Cl)cccc1Cl (configuration not stated) | -86.1% (active) | -93.3% (active) | -91.8% (active) | -77.5% (active) | -78.6% (active) | -82.4% (active) | -95.3% (active) | –
37 | O=C(NCCO)c1cccnc1 | 108% | 106% | 96.1% | – | 99% | 103% | – | –
38 | Cc1cc(C)nc(SCC(=O)Nc2cccc(N=Cc3ccccc3O)c2)n1 | 92.9% | 99.2% | 99.1% | 94.3% | 97.3% | 121% | 107% | –
39 | O=C(CCNCc1ccccc1)c1ccccc1 | – | 109% | 109% | – | 106% | 107% | 96.7% | –
40 | C#CCC(C(=O)OCC)C(=O)OCC | – | 97.8% | 106% | 98% | 105% | 101% | 106% | –
41 | CC1(C)CC[C@]23CC[C@]4(C)[C@H](CC[C@@H]5[C@@]6(C)C/C(=C/c7ccncc7)C(=O)C(C)(C)[C@@H]6CC[C@]54C)[C@H]2[C@H]1OC3=O | 52.4% [100 µM] | 78.7% [100 µM] | 80.8% [100 µM] | 70.1% [100 µM] | 47.9% [100 µM] | 78.2% [100 µM] | 81.3% [100 µM] | –
42 | CN(C)C(=S)Sc1ccc([N+](=O)[O-])cc1[N+](=O)[O-] | – | 44.4% | -63.1% (active) | – | -54.4% (active) | 88.9% | 49.1% | –
43 | COC(=O)c1c(C)[nH]c(/C=C2\N=C(c3ccc[nH]3)C=C2OC)c1C | 0.541% (active) | -44.9% (active) | 1.56% (active) | 1.82% (active) | -75% (active) | -40.9% (active) | -2.32% (active) | –
44 | COCCCNc1nc(NC(=O)c2cc(OC)cc(OC)c2)cc(-c2cccnc2)n1 | – | 100% | 101% | 97.8% | 90.3% | 110% | 103% | –
45 | Cn1cc(-c2noc(-c3cn(C)c4ncc(F)cc34)n2)c2cc(Br)ccc21 | – | 72.3% | 57.3% | 51.8% | 32.7% | 107% | 58.1% | –
46 | O=[N+]([O-])c1cccc(/C=C/c2ccc3ccccc3n2)c1 | 73.7% | 79.8% | 85.5% | – | 82.4% | 81% | 82.7% | –
47 | CCCN1CC(c2ccc(OC)c(OC)c2)=C(c2cn(C(=O)OCC)c3ccccc23)C1=O | 58.6% | -10.5% (active) | 31.5% | 20.4% | 21% | 78.3% | 32.3% | –

— PubChem BioAssay (NCI)
